# Rows were chosen to be rich in hits. Some 6.8% of all compounds tested hit in one or more screens of this group.
# T cruzi growth – inhibitors of T. cruzi proliferation; T. cruzi beta-gal in NIH3T3, GalScreen luminescence, 90 h; inhibition, % at 8.34 µM; 77,000 tested, 5.9% active;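 active = mean inhibition above about 93%, with at least 55% of replicates each passing it, limit read from the data, passing the limit was not always enough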
# C diff growth – blocks growth of Clostridium difficile; Clostridium difficile clinical isolate growth, OD600, 24 h; hits give low values; growth activity, negative = inhibition, % at 16 µg/mL (by protocol); 86,000 tested, 0.25% active;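 active = mean growth activity at or below -80% and every replicate also at or below -80%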;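 note: 0% = DMSO wells and -100% = levofloxacin 16 µg/mL wells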
# Pf Dd2 growth – blocks growth of Plasmodium falciparum Dd2 parasites | P. falciparum Dd2 growth, SYBR Green, 72 h; hits give low values | activity change, % at 10 µM | 94,000 tested, 2.3% active | AID 1159554; in the data active = activity change below about -80%
# Active calls of the source: *; . = no result given; ! = not active in a repeat.
SMILES,T cruzi growth,C diff growth,Pf Dd2 growth
O=C(Nc1ccccc1F)N1CCCCN2[C@H](CO)[C@H](c3ccc(-c4cccnc4)cc3)[C@H]2C1,47.4,-5.2,-55.2
O=C(Nc1ccccc1F)N1C[C@@H]2N[C@H](C1)C2c1ccc(/C=C/c2ccccc2)cc1 (stereo partly specified),.,-97.3*!,-60.0
COc1ccccc1NC(=O)N1C[C@@H]2N[C@H](C1)C2c1ccc(-c2cccc(C#N)c2)cc1 (stereo partly specified),.,3.2,-15.2
C/C=C/c1cnc2c(c1)C(=O)N([C@@H](C)CO)C[C@@H](C)[C@@H](CN(C)S(=O)(=O)c1ccc(F)cc1)O2,35.3,0.7,4.4
Cn1cnc(S(=O)(=O)N2CC[C@@H]3[C@H](CO)Nc4ccc(C#Cc5ccc(F)cc5)cc4[C@@H]32)c1,9.2,4.3,-10.4
C[C@@H]1CN([C@@H](C)CO)C(=O)c2cccc(NC(=O)c3nc4ccccc4s3)c2O[C@H]1CN(C)C(=O)Nc1ccc(C(F)(F)F)cc1,88.4,-0.6,-89.7*
C[C@H](CO)N1C[C@H](C)[C@@H](CN(C)S(=O)(=O)c2cccs2)Oc2ccc(NC(=O)CCCCCC(=O)Nc3ccccc3N)cc2C1=O,-39.8,.,-10.8
Cc1ccc(S(=O)(=O)N(C)C[C@H]2Oc3ccc(NC(=O)c4ccncc4)cc3C(=O)N([C@@H](C)CO)C[C@@H]2C)cc1,12.9,-3.2,-87.8*
Fc1cccc(CN2C[C@@H]3N[C@H](C2)C3c2ccc(-c3ccccc3)cc2)c1 (stereo partly specified),.,-98.9*,2.9
CO[C@H]1CN(C)C(=O)c2cc(NC(=O)C3CCOCC3)ccc2OC[C@@H](C)N(C(=O)c2ccccc2)C[C@H]1C,17.0,.,.
COc1ccccc1CNC(=O)C[C@@H]1C[C@H]2c3cc(NC(=O)Nc4ccc(C(F)(F)F)cc4)ccc3O[C@H]2[C@H](CO)O1,87.5,0.6,-53.4
O=C(C[C@H]1CC[C@H]2[C@@H](COC[C@@H](O)CN2Cc2nccs2)O1)NCc1ccccc1F,11.7,2.5,6.5
C[C@H]1CN([C@@H](C)CO)C(=O)c2cc(NC(=O)Nc3ccc(C(F)(F)F)cc3)ccc2O[C@@H]1CN(C)S(=O)(=O)c1cn(C)cn1,21.7,.,-32.3
COc1ccc(S(=O)(=O)Nc2cccc3c2O[C@@H](CN(C)Cc2ccccc2)[C@H](C)CN([C@H](C)CO)C3=O)cc1,8.1,1.9,16.1
C[C@@H]1CN([C@@H](C)CO)C(=O)c2ccccc2-c2ccccc2CO[C@H]1CN(C)C(=O)Nc1cccc(F)c1,22.4,.,-83.4*
COc1ccc(S(=O)(=O)Nc2ccc3c(c2)C(=O)N([C@H](C)CO)C[C@@H](C)[C@@H](CN(C)S(=O)(=O)c2ccc(Cl)cc2)OCCCC[C@@H](C)O3)cc1,91.0,5.2,-88.7*
CC=Cc1ccc2n(c1=O)C[C@H]1[C@H](CO)[C@@H](C(=O)NCC3CC3)N(Cc3ccncc3)[C@@H]21 (mixture of isomers),80.7,2.7,15.8
C[C@H](CO)N1C[C@H](C)[C@@H](CN(C)Cc2ccccc2)Oc2ccc(NC(=O)Cc3cn(C)c4ccccc34)cc2CC1=O,70.2,-5.3,-82.2*
O=C(c1ccc(F)cc1)N1CC(=O)N2[C@H](CO)[C@H](c3ccc(-c4cccnc4)cc3)[C@H]2C1,.,-9.8,-87.1*
C[C@@H]1CN([C@H](C)CO)C(=O)c2cccc(NC(=O)CCCCCC(=O)Nc3ccccc3N)c2O[C@@H]1CN(C)C(=O)Nc1ccc(F)cc1,.,4.4,-86.4*
N#Cc1ccc(-c2ccc([C@@H]3[C@@H]4CN(S(=O)(=O)Cc5ccccc5)C[C@H]3N4)cc2)cc1,.,29.8,-86.0*
O=C(C[C@@H]1CC[C@H]2[C@@H](COC[C@H](O)CN2S(=O)(=O)c2ccc(Cl)cc2)O1)NCc1ccc(Cl)c(Cl)c1,58.5,.,-7.0
Cc1ccccc1-c1ccc(C2[C@@H]3CN(Cc4cccnc4)C[C@H]2N3)cc1 (stereo partly specified),.,-5.5,-90.3*!
C[C@H]1CCCCO[C@@H](CN(C)C(=O)NC2CCCCC2)[C@@H](C)CN([C@@H](C)CO)C(=O)c2cc(NC(=O)c3ccncc3)ccc2O1,26.1,-2.6,-47.9
C[C@H]1CN([C@@H](C)CO)C(=O)c2cccc(N(C)C)c2O[C@@H]1CN(C)C(=O)Nc1cccc2ccccc12,16.2,-15.0,1.9
SMILES,T cruzi growth,C diff growth,Pf Dd2 growth
COc1ccc(S(=O)(=O)N(C)C[C@H]2OCCCC[C@H](C)Oc3ccc(NC(=O)Nc4ccccc4)cc3C(=O)N([C@@H](C)CO)C[C@H]2C)cc1,48.7,-2.9,-83.3*
C[C@@H]1CCCCO[C@@H](CN(C)C(=O)Nc2ccc(F)cc2)[C@@H](C)CN([C@@H](C)CO)C(=O)c2cc(NC(=O)CCCN(C)C)ccc2O1,.,-3.5,-6.0
Cn1cnc(S(=O)(=O)N2CC[C@@H]3[C@H](CO)Nc4ccc(-c5cccc(F)c5)cc4[C@@H]32)c1,93.1,-13.0,13.8
C[C@@H]1CN([C@@H](C)CO)C(=O)c2cc(NC(=O)CCC(F)(F)F)ccc2O[C@@H](C)CCCCO[C@@H]1CN(C)C(=O)CCC(F)(F)F,.,2.9,11.6
C[C@@H]1CN([C@H](C)CO)C(=O)c2cc(NC(=O)Nc3ccc(C(F)(F)F)cc3)ccc2O[C@@H](C)CCCCO[C@@H]1CN(C)S(=O)(=O)c1ccccc1,89.6,-1.5,-59.4
C[C@H](CO)N1C[C@H](C)[C@H](CN(C)Cc2ccc(C(=O)O)cc2)OCCCC[C@H](C)Oc2ccc(NC(=O)C3CCCCC3)cc2C1=O,17.5,1.8,14.9
O=C(Nc1ccccc1)N1CCCCN2[C@@H](CO)[C@H](c3ccc(Br)cc3)[C@@H]2C1,35.7,27.6,-26.8
C/C=C/c1ccc(C2[C@@H]3CN(C(=O)Nc4ccc(F)cc4)C[C@H]2N3)cc1 (stereo partly specified),.,-6.5,-53.8
CC(C)CC#Cc1ccc2c(c1)O[C@H](CN(C)C(=O)Cc1cccnc1)[C@H](C)CN([C@H](C)CO)S2(=O)=O,.,4.1,11.5
O=C(CCN1CCCCC1)N[C@@H]1CC[C@@H](CCNS(=O)(=O)c2ccc(F)cc2)O[C@H]1CO,-82.0,-3.9,12.9
CCC#CCN(Cc1ccccc1Br)[C@H](/C=C/c1ccccc1)[C@@H](O)Cc1ccccc1,.,-9.0,.
C[C@@H]1CN([C@H](C)CO)C(=O)c2cc(NC(=O)Nc3ccccc3)ccc2O[C@@H](C)CCCCO[C@@H]1CN(C)Cc1ccc(Cl)c(Cl)c1,70.0,10.0,-85.1*
COC(=O)c1ccc(CN2CC(=O)N3[C@H](C2)[C@@H](c2ccc(-c4ccccc4F)cc2)[C@@H]3CO)cc1,.,3.1,-3.1
O=C(c1ccc(F)cc1)N1CC(=O)N2[C@H](C1)[C@@H](c1ccc(-c3cccnc3)cc1)[C@@H]2CO,.,0.1,-89.2*
C[C@H](O)C#Cc1ccc2c(c1)O[C@@H](CN(C)Cc1ccccc1)[C@H](C)CN([C@H](C)CO)S2(=O)=O,-4.0,-5.6,-41.5
C[C@H](CO)N1C[C@H](C)[C@H](CN(C)Cc2ccc(Cl)c(Cl)c2)Oc2ccc(NS(=O)(=O)c3ccc(F)cc3)cc2C1=O,26.9,8.7,17.4
